Assay [1] concerns the target DNA repair nuclease/redox regulator APEX1 (Homo sapiens) (UniProt P27695). Kind of assay: qHTS Validation Assay for Inhibitors of the Human Apurinic/apyrimidinic Endonuclease 1 (APE1) (AID 1705). In a few lines:
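Read-out: TAMRA fluorescence (525 nm ex, 598 nm em) from cleavage of a quenched THF abasic-site duplex, 50 nM final; activity taken as intensity change between third and first of three reads 60 s apart.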
(qHTS replaces the single test concentration by a dilution series.)

Assay [2] has as its target Endonuclease 4 (Escherichia coli (strain K12)) (UniProt P0A6C1). Kind of assay: Counterscreen for APE1 Inhibitors: qHTS Validation Assay for Inhibitors of Endonuclease IV (AID 1708). In a few lines: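 Concentration-response counterscreen run identically to the APE1 assay: 15 min room-temperature preincubation of 2 nM enzyme with compound, reaction started with 50 nM quenched abasic DNA, progress taken from kinetic fluorescence.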

Assay [3] can be described thus: qHTS for differential inhibitors of proliferation of Plasmodium falciparum line 7G8 (AID 1815).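 Note: parasite growth measured after three days of incubation.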
Assay [4] is described as follows: qHTS for differential inhibitors of proliferation of Plasmodium falciparum line GB4 (AID 1816).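 Note: parasite growth measured after 72 h incubation.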 Conditions: Potency: Plasmodium falciparum GB4 proliferation inhibition.
The nature of assay [5]: qHTS for differential inhibitors of proliferation of Plasmodium falciparum line 3D7 (AID 1876).
The nature of assay [6]: qHTS for differential inhibitors of proliferation of Plasmodium falciparum line D10 (AID 1877).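 Note: parasites grown with compound for 72 h before DNA staining.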
The nature of assay [7]: qHTS for differential inhibitors of proliferation of Plasmodium falciparum line Dd2 (AID 1882). Note: nearly all actives have a fitted effect of over 65% in size. Conditions: Potency: Plasmodium falciparum Dd2 proliferation inhibition. In a few lines:
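Dd2-infected erythrocytes (0.3% parasitemia, 2.5% hematocrit final) incubated with compound 72 h at 37 C, 5% CO2; lysed with saponin/Triton buffer containing SYBR Green I, incubated overnight in the dark, then read by fluorescence (485/535 nm). Normalized to 0.29 uM artemisinin and DMSO.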

Assay [8] can be described thus: qHTS for differential inhibitors of proliferation of Plasmodium falciparum line HB3 (AID 1886).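 Note: parasites grown with compound for 72 h before SYBR Green readout.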 Conditions: Potency: Plasmodium falciparum HB3 proliferation inhibition.
A short description of assay [9]: qHTS for differential inhibitors of proliferation of Plasmodium falciparum line W2 (AID 1883).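 Note: parasites grown with compound for 72 h before lysis and staining.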 The settings on record: Potency: Plasmodium falciparum W2 proliferation inhibition.
A short description of assay [10]: Counterscreen for APE1 Inhibitors: Fluorescent Dye Displacement Validation Assay (AID 1707). In a few lines: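 Assay buffer: Tris-HCl pH7.5 with 50mM NaCl, 2 mM MgCl2, 0.01% Tween-20. Dye 250 nM, duplex 50 nM final. Readout: decrease in ThO endpoint fluorescence, 480 nm excitation, 540 nm emission.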
A general note: Counterscreens check selectivity or assay interference.

Records with an inconclusive call do not appear. Active and inactive are the calls of the source. Calls come from the whole dose curve; as a rule, active = well fitted curve in the direction sought with a large enough effect; inconclusive = small, poorly fitted or top-dose-only effect, or another doubt; inactive = no such curve, though single readings can be large; an effect the other way counts as inactive or inconclusive.
Potency is the fitted concentration of half-maximal effect.

Sequence of DNA repair nuclease/redox regulator APEX1 (Homo sapiens) (P27695 whole entry, looked up): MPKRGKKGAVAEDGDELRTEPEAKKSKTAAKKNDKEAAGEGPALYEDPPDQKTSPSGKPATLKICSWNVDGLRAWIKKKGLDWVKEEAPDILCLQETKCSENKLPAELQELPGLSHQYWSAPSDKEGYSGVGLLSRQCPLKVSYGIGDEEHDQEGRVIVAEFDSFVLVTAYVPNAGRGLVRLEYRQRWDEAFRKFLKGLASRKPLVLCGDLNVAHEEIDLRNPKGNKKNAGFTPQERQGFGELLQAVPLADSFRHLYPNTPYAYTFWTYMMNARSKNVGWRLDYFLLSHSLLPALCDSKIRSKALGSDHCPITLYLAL

For `Cc1cnc(C(=O)NCCc2ccc(S(=O)(=O)NC(=O)NC3CCCCC3)cc2)cn1`, the Potency entry in [1], in assay [2], in [3], in assay [4], in assay [5] and in assay [6] was “inactive” throughout. The Potency result in assay [7] and in [8] was “inactive” each time.
In the case of `CCC1(C)CC(=O)NC1=O` (configuration not stated), the Potency entry in assay [1], in assay [2], in [3], in assay [4], in assay [5] and in assay [6] was “inactive” throughout. Moreover, the Potency result in assay [7], in assay [9] and in assay [8] was “inactive” in each case.
Consider `Cc1ccc(C(=O)Nc2ccc(S(=O)(=O)O)c3cc(S(=O)(=O)O)cc(S(=O)(=O)O)c23)cc1NC(=O)c1cccc(NC(=O)Nc2cccc(C(=O)Nc3cc(C(=O)Nc4ccc(S(=O)(=O)O)c5cc(S(=O)(=O)O)cc(S(=O)(=O)O)c45)ccc3C)c2)c1`, for which the Potency was 8.91 µM (active) in assay [1], 4.47 µM (active) in [10], 4.47 µM (active) in [2] and 12.6 µM (active) in assay [9].
As for `Cn1cnc2c1c(=O)[nH]c(=O)n2C`, the Potency entry in assay [1], in assay [2], in [3], in assay [4], in assay [5] and in assay [6] was “inactive” throughout. Further, the Potency result in assay [7], in assay [9] and in assay [8] was “inactive” in each case.
For the molecule `CN1CCN(C2=Nc3cc(Cl)ccc3Nc3ccccc32)CC1`, the Potency entry in assay [1] and in assay [2] was “inactive” throughout.
Take `COc1nc(C)nc(Cl)c1NC1=NCCN1`: the Potency entry in [1], in [2], in [3], in assay [4], in [5] and in [6] was “inactive” each time. Also, the Potency entry in assay [7] and in assay [8] was “inactive” each time.
`CCOC(=O)C(C)(C)Oc1ccc(Cl)cc1`: the Potency result in [1], in assay [2], in [3], in assay [4], in assay [5] and in assay [6] was “inactive” throughout. Besides, the Potency result in assay [7], in [9] and in assay [8] was “inactive” in each case.
In the case of `Cn1c(=O)c2c(ncn2C)n(C)c1=O`, the Potency result in [1], in [2], in assay [3], in assay [4], in assay [5] and in assay [6] was “inactive” each time. Moreover, the Potency entry in assay [7], in assay [9] and in assay [8] was “inactive” in each case.
As to `CN1CCN(CCCN2c3ccccc3Sc3ccc(Cl)cc32)CC1`, the Potency entry in [1] and in assay [10] was “inactive” each time. For the same molecule, the Potency is 5.01 µM (active) in [3]; 10 µM (active) in [4]; 6.31 µM (active) in [5]; 12.6 µM (active) in assay [6]; 11.2 µM (active) in [7]; 4.47 µM (active) in [9]. For the same molecule, the Potency in [8] is 12.6 µM (active).
With `Cc1ccccc1N1C(=O)c2cc(S(N)(=O)=O)c(Cl)cc2NC1C` (configuration not stated), the Potency entry in [1], in assay [10], in assay [4], in [5], in assay [6] and in assay [7] was “inactive” throughout. Besides, the Potency result in assay [8] is “inactive”.
For `CC(C)Cc1ccc(C(C)C(=O)O)cc1` (configuration not stated), the Potency entry in assay [1], in assay [10], in assay [4], in [5], in [6] and in assay [7] was “inactive” each time. Further, the Potency result in assay [9] and in [8] was “inactive” each time.
In the case of `Nc1ccn([C@H]2CC[C@@H](CO)O2)c(=O)n1`, the Potency result in assay [1], in [2], in assay [3], in [4], in assay [5] and in [6] was “inactive” in each case. In addition, the Potency result in assay [7], in [9] and in assay [8] was “inactive” in each case.
In the case of `CN(Cc1cnc2nc(N)nc(N)c2n1)c1ccc(C(=O)N[C@@H](CCC(=O)O)C(=O)O)cc1`, the Potency is 20 µM (active) in [1]; 0.126 µM (active) in assay [3]; 0.0398 µM (active) in assay [4]; 0.0708 µM (active) in assay [5]; 0.0398 µM (active) in [6]; 0.0794 µM (active) in [7]. The figures for the Potency in assay [9] and in assay [8] were 0.0398 µM (active) and 0.0708 µM (active), respectively. The Potency result in assay [2] was “inactive”.
For `Cn1c(=O)c2[nH]cnc2n(C)c1=O`, the Potency entry in assay [1], in assay [2], in assay [3], in assay [4], in assay [5] and in assay [6] was “inactive” in each case. Besides, the Potency entry in assay [7], in [9] and in assay [8] was “inactive” each time.
With `Cc1cn([C@H]2C=C[C@@H](CO)O2)c(=O)[nH]c1=O`, the Potency entry in assay [1], in [3], in assay [4], in assay [5], in [6] and in [7] was “inactive” in each case. For the same molecule, the Potency entry in [9] and in assay [8] was “inactive” throughout.
In the case of `CC12CC3CC(C)(C1)CC(N)(C3)C2`, the Potency result in [1], in [2] and in [6] was “inactive” each time. Besides, the Potency in assay [3] was 11.2 µM (active); in assay [4], 0.891 µM (active); in assay [7], 5.62 µM (active); in assay [9], 2.24 µM (active).
Consider `O=C(Nc1ccc([N+](=O)[O-])cc1Cl)c1cc(Cl)ccc1O`, for which the Potency entry in assay [1] was “inactive”. Besides, the Potency in assay [3] was 1 µM (active); in assay [4], 0.708 µM (active); in assay [5] it was 0.794 µM (active); in [6] it was 1 µM (active); in assay [7], 1.41 µM (active); in assay [9], 0.794 µM (active). Also, the Potency in assay [8] was 0.794 µM (active).
Turning to `Nc1nnc(-c2cccc(Cl)c2Cl)c(N)n1`, the Potency result in assay [1], in assay [2], in assay [3], in assay [6], in assay [7] and in assay [9] was “inactive” throughout. The Potency entry in assay [8] is “inactive”.
Turning to `COc1cc2nc(N3CCN(C(=O)c4ccco4)CC3)nc(N)c2cc1OC`, the Potency entry in assay [1] was “inactive”. Besides, the Potency was 7.94 µM (active) in assay [3]; 12.6 µM (active) in [4]; 8.91 µM (active) in assay [5]; 10 µM (active) in assay [6]; 7.94 µM (active) in [7]; 5.01 µM (active) in assay [9]. Moreover, in assay [8], the Potency was 10 µM (active).

The values are drawn from PubChem BioAssay (NCATS).
